From PubChem BioAssay

Test: small molecules captured by biotinylated probe aFST – biochemical, small-molecule microarray, fluorescence 635/667, stem cell growth factor project, primary screen (AID 1086);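 further: score merges 667 nm fluorescence with signal-to-noise of each printed compound spot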
Settings: higher = more signal

Structure (SMILES) | composite z-score
[N-]=[N+]=NCc1ccccc1C[C@@]1(C(=O)NCCN2CCOCC2)N=C(c2ccc(OCCCO)cc2)O[C@@H]1c1ccccc1CN=[N+]=[N-] | 1.59
C[C@]12C(=O)N(CCCO)[C@@H]3C(=O)N(c4ccc(Cl)cc4)CC=CC31O[C@@H]1/C=C\CCCOC(=O)C12 (stereo partly specified) | -0.67
CCCCC(O)C1C=CC2C(=O)N(Cc3ccccc3)C(=O)C2N1n1cnnc1 (stereo unspecified) | 0.437
Cc1ccccc1C(O)C1C=CC2C(=O)N(C)C(=O)C2N1Nc1ccc([N+](=O)[O-])cc1[N+](=O)[O-] (stereo unspecified) | 1.59
COCCOC(=O)N1C(=O)[C@@]2(c3cc(C#Cc4ccc(OC)cc4)ccc31)[C@H](C(=O)N1CCc3cc(OC)c(OC)cc3C1)[C@H]1C(=O)O[C@H](c3ccccc3)[C@H](c3ccccc3)N1[C@@H]2c1ccc(OCCO)cc1 | 0.0478
O=c1c2ccc(Br)cc2nc(-c2ccccc2)n1Cc1cccc(O)c1 | 0.831
Cc1ccc(S[C@]2(C(=O)NCCN3CCOCC3)CC(=O)N(C3Cc4ccccc4C3)[C@@H]2c2ccc(CO)cc2)cc1 | 0
C=CC[C@@]1(C(=O)NCCN2CCOCC2)N=C(c2ccc(OCCCO)cc2)O[C@@H]1c1ccccc1 | 1.16
C[C@H]1NC(=O)C([C@@H](C)OCc2ccccc2)NC(=O)[C@@]23C(=O)N[C@@H](Cc4ccccc4)C2[C@H](C)[C@@]2(C)O[C@H]2C3/C=C/CC/C=C/CNC1=O (stereo partly specified) | 0.114
C/C=C/[C@@H](CCn1cc([C@H](O)c2ccccc2)nn1)[Si](C)(C)c1ccc(OC)cc1 | -1.12
CCCC=C(CCC)[C@@H](NC(=O)Cc1ccccc1)c1ccc(C(=O)OC)cc1 | 0.94
C=C(COC)/C(=C/C[C@@H](OC(=O)c1ccncc1)c1cccc(OCCO)c1)c1cc(C(=O)OC)ccc1OC | -0.0671
COc1cc(NN2C(C(O)c3ccc(I)cc3)C=CC3C(=O)N(C)C(=O)C32)cc(OC)c1OC (stereo unspecified) | -0.0647
COCCCNC(=O)[C@@]1(Cc2ccccc2CN=[N+]=[N-])N=C(c2ccc(OCCCO)cc2)O[C@H]1c1ccccc1N=[N+]=[N-] | 1.27
O=C(CS)NCCCCCNC(=O)[C@@H]1C[C@@H]2C(=O)N3CCC[C@H]3C(=O)N2[C@@H]1c1ccc(O)cc1 | -0.0412
Cc1cc(C)c(C(O)C2C=CC3C(=O)N(c4ccccc4)C(=O)C3N2Nc2ccc([N+](=O)[O-])cc2)c(C)c1 (stereo unspecified) | 1.51
C=C[C@H](C)[C@H](OC(=O)Nc1ccc(SC)cc1)c1ccc(O)c2ccccc12 | -0.744
COC(=O)C(CC#Cc1ccc2c(c1)[C@]1(C(=O)N2)[C@H](C(=O)N2CCc3cc(OC)c(OC)cc3C2)[C@H]2C(=O)O[C@H](c3ccccc3)[C@H](c3ccccc3)N2[C@@H]1c1ccc(OCCO)cc1)C(=O)OC | 0.672
COC(=O)[C@@]1(Cc2ccc(OC)cc2)[C@H]2c3cc(C(=O)N4CCCC4)n(CCc4ccc(O)c(OC)c4)c3C[C@H]2CN1C(=O)c1ccccc1 | 0.603
O=C1N(CCS(=O)(=O)c2ccccc2)Cc2ccccc2C[C@@]12COC(c1ccc(OCCCO)cc1)=N2 | 1.58
CC(C)C[C@H]1NC(=O)[C@H](C)NC(=O)[C@@]23C(=O)N[C@@H](Cc4ccccc4)C2[C@H](C)[C@@]2(C)O[C@H]2C3/C=C/C/C=C\CNC1=O (stereo partly specified) | -0.521
COc1ccc([Si](C)(C)[C@H]2[C@H](CC(=O)N3CCC[C@H]3CO)O[C@@]3(C(=O)N(Cc4ccc(N5C(=O)c6cccc7cccc5c67)cc4)c4ccccc43)[C@@H]2C)cc1 | 0.361
COc1cccc(C)c1NC(=O)O[C@H]1[C@H](OC(=O)Nc2ccccc2)[C@H](OC(=O)Nc2ccccc2)[C@@H](OC)O[C@@H]1CO | 0.319
C=CCC(OC(C)=O)[C@@H]1[C@@H](N(Cc2ccc(-c3ccccc3)cc2)C(=O)c2cccc3ccccc23)c2cc(OCCCO)ccc2N1C(=O)c1ccc2ccccc2n1 (stereo partly specified) | 0.294
O=C1O[C@H](c2ccccc2)[C@H](c2ccccc2)N2[C@H]1[C@@H](C(=O)N1CCN(c3ncccn3)CC1)[C@]1(C(=O)Nc3ccc(C#CCCO)cc31)[C@H]2c1ccc(OCCO)cc1 | 1.35
COC(=O)[C@@]1(Cc2ccccc2N=[N+]=[N-])N=C(c2ccc(OCCCO)cc2)O[C@H]1c1ccccc1 | 0.0635

Test: binders of probe aHhip on microarray, primary screen, stem cell growth factor project, biochemical, small-molecule microarray, fluorescence 635/667 (AID 1087);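 further: score merges spot fluorescence at 667nm with spot signal to noise ratio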
Settings: higher = more signal

Structure (SMILES) | composite z-score
COCC(=C=CC[C@@H](O)c1ccccc1OCCO)C[C@@H](O)c1ccccn1 | 0.0156
COc1ccc([Si](C)(C)[C@H]2[C@H](CCO)O[C@@]3(C(=O)N(Cc4cccc(N5CCOC5=O)c4)c4ccccc43)[C@@H]2C)cc1 | 0.0373
COC(=O)C(CC#Cc1ccc2c(c1)[C@]1(C(=O)N2)[C@H](C(=O)N2CCc3cc(OC)c(OC)cc3C2)[C@H]2C(=O)O[C@H](c3ccccc3)[C@H](c3ccccc3)N2[C@@H]1c1ccc(O)cc1)C(=O)OC | 0.644
COc1ccc([Si](C)(C)[C@H]2[C@H](CCn3cc(CCO)nn3)O[C@@]3(C(=O)N(Cc4cccc(N5C(=O)c6cccc7cccc5c67)c4)c4ccccc43)[C@@H]2C)cc1 | 1.55
C[C@H]1ON(c2ccccc2)[C@@H](c2ccccc2)[C@@H]1C(=O)N1C(=O)OC[C@@H]1c1ccccc1 | -0.374
COc1ccc(C#Cc2ccc3c(c2)[C@]2(C(=O)N3)[C@H](C(=O)O)[C@H]3C(=O)O[C@H](c4ccccc4)[C@H](c4ccccc4)N3[C@@H]2c2ccc(OCCO)cc2)cc1 | 0.122
C=CCC(OC(C)=O)[C@@H]1[C@@H](N(Cc2ccc(-c3ccccc3)cc2)C(=O)Cc2ccc(OC)cc2)c2cc(OCCCO)ccc2N1C(=O)c1ccc(-c2ccccc2)cc1 (stereo partly specified) | 0.259
Cc1ccc(S[C@]2(C(=O)NCC(C)C)CC(=O)N(C3CCCCC3)[C@@H]2c2ccc(CO)cc2I)cc1 | -0.166
COC(=O)C(CC#Cc1ccc2c(c1)[C@]1(C(=O)N2)[C@H](c2ccc(OCCO)cc2)N2[C@H](c3ccccc3)[C@H](c3ccccc3)OC(=O)[C@H]2[C@@H]1C(=O)O)C(=O)OC | 0.398
[N-]=[N+]=NCc1ccccc1C[C@@]1(C(=O)NCCN2CCOCC2)N=C(c2ccc(OCCCO)cc2)O[C@@H]1c1ccccc1CN=[N+]=[N-] | 0.0053
C[C@]12C(=O)N(CCCO)[C@@H]3C(=O)N(c4ccc(Cl)cc4)CC=CC31O[C@@H]1/C=C\CCCOC(=O)C12 (stereo partly specified) | -0.363
CCCCC(O)C1C=CC2C(=O)N(Cc3ccccc3)C(=O)C2N1n1cnnc1 (stereo unspecified) | 0.312
Cc1ccccc1C(O)C1C=CC2C(=O)N(C)C(=O)C2N1Nc1ccc([N+](=O)[O-])cc1[N+](=O)[O-] (stereo unspecified) | -0.0645
COCCOC(=O)N1C(=O)[C@@]2(c3cc(C#Cc4ccc(OC)cc4)ccc31)[C@H](C(=O)N1CCc3cc(OC)c(OC)cc3C1)[C@H]1C(=O)O[C@H](c3ccccc3)[C@H](c3ccccc3)N1[C@@H]2c1ccc(OCCO)cc1 | 0.0623
O=c1c2ccc(Br)cc2nc(-c2ccccc2)n1Cc1cccc(O)c1 | -0.181
Cc1ccc(S[C@]2(C(=O)NCCN3CCOCC3)CC(=O)N(C3Cc4ccccc4C3)[C@@H]2c2ccc(CO)cc2)cc1 | -0.0994
C=CC[C@@]1(C(=O)NCCN2CCOCC2)N=C(c2ccc(OCCCO)cc2)O[C@@H]1c1ccccc1 | 0.124
C[C@H]1NC(=O)C([C@@H](C)OCc2ccccc2)NC(=O)[C@@]23C(=O)N[C@@H](Cc4ccccc4)C2[C@H](C)[C@@]2(C)O[C@H]2C3/C=C/CC/C=C/CNC1=O (stereo partly specified) | 0.127

Structure (SMILES) | composite z-score
C/C=C/[C@@H](CCn1cc([C@H](O)c2ccccc2)nn1)[Si](C)(C)c1ccc(OC)cc1 | -0.236
CCCC=C(CCC)[C@@H](NC(=O)Cc1ccccc1)c1ccc(C(=O)OC)cc1 | 3.03
C=C(COC)/C(=C/C[C@@H](OC(=O)c1ccncc1)c1cccc(OCCO)c1)c1cc(C(=O)OC)ccc1OC | -0.156
COc1cc(NN2C(C(O)c3ccc(I)cc3)C=CC3C(=O)N(C)C(=O)C32)cc(OC)c1OC (stereo unspecified) | -0.0237
COCCCNC(=O)[C@@]1(Cc2ccccc2CN=[N+]=[N-])N=C(c2ccc(OCCCO)cc2)O[C@H]1c1ccccc1N=[N+]=[N-] | 0.351
O=C(CS)NCCCCCNC(=O)[C@@H]1C[C@@H]2C(=O)N3CCC[C@H]3C(=O)N2[C@@H]1c1ccc(O)cc1 | 0.127
Cc1cc(C)c(C(O)C2C=CC3C(=O)N(c4ccccc4)C(=O)C3N2Nc2ccc([N+](=O)[O-])cc2)c(C)c1 (stereo unspecified) | -0.223
C=C[C@H](C)[C@H](OC(=O)Nc1ccc(SC)cc1)c1ccc(O)c2ccccc12 | -0.268
COC(=O)C(CC#Cc1ccc2c(c1)[C@]1(C(=O)N2)[C@H](C(=O)N2CCc3cc(OC)c(OC)cc3C2)[C@H]2C(=O)O[C@H](c3ccccc3)[C@H](c3ccccc3)N2[C@@H]1c1ccc(OCCO)cc1)C(=O)OC | 0.0373
COC(=O)[C@@]1(Cc2ccc(OC)cc2)[C@H]2c3cc(C(=O)N4CCCC4)n(CCc4ccc(O)c(OC)c4)c3C[C@H]2CN1C(=O)c1ccccc1 | 0.167
O=C1N(CCS(=O)(=O)c2ccccc2)Cc2ccccc2C[C@@]12COC(c1ccc(OCCCO)cc1)=N2 | -0.0459
CC(C)C[C@H]1NC(=O)[C@H](C)NC(=O)[C@@]23C(=O)N[C@@H](Cc4ccccc4)C2[C@H](C)[C@@]2(C)O[C@H]2C3/C=C/C/C=C\CNC1=O (stereo partly specified) | -0.54
COc1ccc([Si](C)(C)[C@H]2[C@H](CC(=O)N3CCC[C@H]3CO)O[C@@]3(C(=O)N(Cc4ccc(N5C(=O)c6cccc7cccc5c67)cc4)c4ccccc43)[C@@H]2C)cc1 | -0.221
COc1cccc(C)c1NC(=O)O[C@H]1[C@H](OC(=O)Nc2ccccc2)[C@H](OC(=O)Nc2ccccc2)[C@@H](OC)O[C@@H]1CO | -0.0994
C=CCC(OC(C)=O)[C@@H]1[C@@H](N(Cc2ccc(-c3ccccc3)cc2)C(=O)c2cccc3ccccc23)c2cc(OCCCO)ccc2N1C(=O)c1ccc2ccccc2n1 (stereo partly specified) | 0.0373
O=C1O[C@H](c2ccccc2)[C@H](c2ccccc2)N2[C@H]1[C@@H](C(=O)N1CCN(c3ncccn3)CC1)[C@]1(C(=O)Nc3ccc(C#CCCO)cc31)[C@H]2c1ccc(OCCO)cc1 | -0.0994
COC(=O)[C@@]1(Cc2ccccc2N=[N+]=[N-])N=C(c2ccc(OCCCO)cc2)O[C@H]1c1ccccc1 | -0.0994
